From PubChem BioAssay (NCATS)
“And” between values parts separate entries of the source, which are not always exact repeats. Identical values can stand only once. Inconclusive results are not listed. The source made the active and inactive calls. Calls come from the whole dose curve; as a rule, active = well fitted curve in the direction sought with a large enough effect; inconclusive = small, poorly fitted or top-dose-only effect, or another doubt; inactive = no such curve, though single readings can be large; an effect the other way counts as inactive or inconclusive.

Columns and labels:
[1] = qHTS of pediatric cancer cell lines to identify multiple opportunities for drug repurposing: Primary screen for LAN-5 cells (AID 1347100)
Procedure, shortened: (§1)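 Viability after 48 h compound treatment at 37C, 500-1,000 cells/well, read as ATP luminescence with CellTiter-Glo. Primary screens used 11-point (MIPE, 0.78 nM-46 µM) or 8-point (NPC, 0.59 nM-46 µM) final concentrations; follow-up screens used 11-point dilutions.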

[2] = qHTS of pediatric cancer cell lines to identify multiple opportunities for drug repurposing: Primary screen for BT-12 cells (AID 1347101); note: nearly all actives have a fitted effect of over 25% in size
Procedure, shortened: (§2)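 Cells (500-1,000/well) rested 5 h, then received compounds for 48 h; metabolically active cells were measured by CellTiter-Glo luminescence. Final concentrations spanned up to 46 µM (MIPE, 11-point) or 0.59 nM-46 µM (NPC, 8-point) in primary screens, 11-point in follow-ups.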

[3] = qHTS of pediatric cancer cell lines to identify multiple opportunities for drug repurposing: Primary screen for Rh18 cells (AID 1347102); note: nearly all actives have a fitted effect of over 65% in size
Procedure, shortened: as §1

[4] = qHTS of pediatric cancer cell lines to identify multiple opportunities for drug repurposing: Primary screen for OHS-50 cells (AID 1347103); note: nearly all actives have a fitted effect of over 40% in size
Procedure, shortened: as §2

[5] = qHTS of pediatric cancer cell lines to identify multiple opportunities for drug repurposing: Primary screen for RD cells (AID 1347104); note: nearly all actives have a fitted effect of over 55% in size
Procedure, shortened: (§3)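 500-1,000 cells/well; 5 h pre-incubation 37 °C/5% CO2; compound pinned; 48 h; CellTiter-Glo, 15 min RT; luminescence. MIPE 11-pt from 0.78 nM, NPC 8-pt from 0.59 nM final. Bortezomib 2.3 µM final as positive control.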

[6] = qHTS of pediatric cancer cell lines to identify multiple opportunities for drug repurposing: Primary screen for control Hh wild type fibroblast cells (AID 1347106); note: nearly all actives have a fitted effect of over 55% in size
Procedure, shortened: as §1

[7] = qHTS of pediatric cancer cell lines to identify multiple opportunities for drug repurposing: Primary screen for Rh30 cells (AID 1347107); note: nearly all actives have a fitted effect of over 75% in size
Procedure, shortened: as §1

[8] = qHTS of pediatric cancer cell lines to identify multiple opportunities for drug repurposing: Primary screen for Rh41 cells (AID 1347108); note: nearly all actives have a fitted effect of over 70% in size
Procedure, shortened: as §3

[9] = qHTS of pediatric cancer cell lines to identify multiple opportunities for drug repurposing: Primary screen for MG 63 (6-TG R) cells (AID 1347105); note: nearly all actives have a fitted effect of over 50% in size
Procedure, shortened: as §3

[10] = qHTS of pediatric cancer cell lines to identify multiple opportunities for drug repurposing: Confirmatory screen for NB1643 cells (AID 1347109); note: nearly all actives have a fitted effect of over 45% in size
Procedure, shortened: as §1

Measured: Potency
Potency is the fitted concentration of half-maximal effect.

Oc1ccccc1-c1ccccc1
not listed: [9] | [10]
inactive: all other assays above

CC(=O)[C@H]1CC[C@H]2[C@@H]3CC[C@H]4C[C@H](O)CC[C@]4(C)[C@H]3C(=O)C[C@]12C
not listed: [4] | [9] | [10]
inactive: all other assays above

CC(C)(N)Cc1ccc(Cl)cc1
not listed: [4] | [10]
inactive: all other assays above

NCCc1cc(O)c(O)cc1O
not listed: [4] | [9] | [10]
inactive: all other assays above

NCC1(CC(=O)O)CCCCC1
not listed: [9] | [10]
inactive: all other assays above

CC[C@@H](CO)NC(=O)[C@@H]1C=C2c3cccc4[nH]cc(c34)C[C@H]2N(C)C1
not listed: [9] | [10]
inactive: all other assays above

C#CCOC(C(=O)OCCN(C)C)(c1ccccc1)c1ccccc1
not listed: [9] | [10]
inactive: all other assays above

CC(CCc1ccccc1)NC(C)C(O)c1ccc(O)cc1 (centres undefined)
not listed: [4] | [8] | [10]
inactive: all other assays above

CCC(C(N)=O)N1CCCC1=O (centres undefined)
not listed: [9] | [10]
inactive: all other assays above

Clc1cccc(N2CCNCC2)c1
not listed: [4] | [9] | [10]
inactive: all other assays above

CCCC(C)(COC(N)=O)COC(=O)NC(C)C (centres undefined)
not listed: [9] | [10]
inactive: all other assays above

NN=C(N)N
not listed: [9] | [10]
inactive: all other assays above

Cc1cccc(C)c1NC1=NCCCS1
not listed: [9] | [10]
inactive: all other assays above

FC(F)(F)c1cccc(C2=CCN(CCc3ccc4ccccc4c3)CC2)c1
not listed: [4] | [10]
inactive: all other assays above

c1ccc(C2CC2)c(OCC2=NCCN2)c1
not listed: [4] | [10]
inactive: all other assays above

COc1ccc(C(=O)c2c(C)n(CCN3CCOCC3)c3ccccc23)cc1
not listed: [4] | [10]
inactive: all other assays above

CC1OC(C)OC(C)O1 (centres undefined)
not listed: [4] | [10]
inactive: all other assays above

CCN(CC)CCN1C(=O)CN=C(c2ccccc2F)c2cc(Cl)ccc21
not listed: [4] | [10]
inactive: all other assays above

CC(C)=CC1C(C(=O)OCc2cccc(Oc3ccccc3)c2)C1(C)C (centres undefined)
not listed: [4] | [9] | [10]
inactive: all other assays above

Cc1cccc(C)c1NC(=O)CN1CCCC1=O
not listed: [9] | [10]
inactive: all other assays above

CCN(C(C)=O)c1cccc(-c2ccnc3c(C#N)cnn23)c1
not listed: [9] | [10]
inactive: all other assays above

COC[C@@H](NC(C)=O)C(=O)NCc1ccccc1
not listed: [9]
inactive: all other assays above

C[C@@H]1[C@@H](CC(C[C@H]2O[C@@H]3O[C@]4(C)CC[C@@H]5[C@H](C)CC[C@@H]([C@H]2C)[C@@]35OO4)C[S+](=O)([O-])c2ccc(COC(=O)N(C)C)cc2)O[C@@H]2O[C@]3(C)CC[C@H]4[C@H](C)CC[C@@H]1[C@@]24OO3 (some centres undefined)
inactive: [6] | [7]
active: [1] 662 nM | [2] 344 nM | [3] 1.66 µM | [4] 0.306 µM | [10] 0.414 µM

COC1(CS(=O)c2ccccc2)CCN(CCc2c[nH]c3ccc(F)cc23)CC1 (centres undefined)
inactive: [1] | [2] | [3] | [5] | [6] | [7]

C=C1CC[C@@]2(O)[C@H]3Cc4ccc(O)c5c4[C@@]2(CCN3CC2CC2)[C@H]1O5
not listed: [9] | [10]
inactive: all other assays above

O=C(O)C(=O)c1cn(Cc2ccccc2)c2ccc(-c3ccc(OC(F)(F)F)cc3)cc12
inactive: [1] | [2] | [3] | [9] | [6] | [7]

c1ccc2c(c1)Nc1ccccc1S2
not listed: [4] | [10]
inactive: all other assays above

CC1NCCOC1c1ccccc1 (centres undefined)
not listed: [9] | [10]
inactive: all other assays above

C[C@@H]1[C@@H](C(=O)C[C@H]2O[C@@H]3O[C@]4(C)CC[C@@H]5[C@H](C)CC[C@@H]([C@H]2C)[C@@]35OO4)O[C@@H]2O[C@]3(C)CC[C@H]4[C@H](C)CC[C@@H]1[C@@]24OO3
active: [1] 16600 nM | [2] 432 nM | [4] 0.385 µM
inactive: [3] | [6] | [7]

CN(C)CCN(C)CCc1ccc(Cl)c(Cl)c1
not listed: [4] | [5] | [10]
inactive: all other assays above

Fc1ccc(C(OCCN2CCN(CCCc3ccccc3)CC2)c2ccc(F)cc2)cc1
inactive: [6]
active: [1] 16.6 µM and 8.41 µM | [2] 21.7 µM and 24.6 µM | [4] 10.9 µM and 15.5 µM | [5] 26.4 µM and 23.7 µM | [8] 20.9 µM

Oc1cccc2cccnc12
inactive: [3] | [7]

N[C@@H](Cc1ccc(N(CCCl)CCCl)cc1)C(=O)O
active: [1] 5.96 µM and 3.72 µM | [3] 21.1 µM | [4] 9.78 µM and 3.85 µM | [9] 16.8 µM and 18.7 µM | [10] 6.57 µM
inactive: [5] | [6] | [7]

CC1=C2C[C@@H]3[C@@H](CC=C4C[C@@H](O)CC[C@@]43C)[C@@H]2CC[C@]12O[C@H]1C[C@H](C)CN[C@H]1[C@H]2C
active: [4] 30.6 µM
inactive: [1] | [3] | [5] | [9] | [6]

C=C1C[C@@H]2[C@H](CC[C@]3(C)C(=O)CC[C@@H]23)[C@@]2(C)C=CC(=O)C=C12
inactive: [1] | [3] | [5] | [6] | [7] | [8]

C=C(C)[C@H]1Cc2c(ccc3c2O[C@@H]2COc4cc(OC)c(OC)cc4[C@@H]2C3=O)O1
active: [1] 1.68 µM and 526 nM | [2] 87.1 nM and 122 nM | [4] 138 nM and 243 nM | [8] 1.06 µM
inactive: [6] | [7]

COC[C@H]1OC(=O)c2coc3c2[C@@]1(C)C1=C(C3=O)C2CCC(=O)[C@@]2(C)C[C@H]1OC(C)=O (some centres undefined)
active: [1] 11800 nM | [3] 20.9 µM | [4] 4.32 µM | [5] 18.7 µM | [9] 9.35 µM | [8] 18.7 µM

CCC(COC(=O)c1cc(OC)c(OC)c(OC)c1)(c1ccccc1)N(C)C (centres undefined)
inactive: [3] | [5] | [6] | [7] | [8]

Cc1sc2c(c1C)C(c1ccc(Cl)cc1)=N[C@@H](CC(=O)OC(C)(C)C)c1nnc(C)n1-2
active: [1] 590 nM | [3] 0.935 µM | [4] 0.344 µM | [5] 0.59 µM | [8] 0.743 µM | [10] 1.31 µM

C[C@H]1O[C@@H](O[C@H]2[C@@H](O)C[C@H](O[C@H]3[C@@H](O)C[C@H](O[C@H]4CC[C@@]5(C)[C@H](CC[C@@H]6[C@@H]5CC[C@]5(C)[C@@H](C7=CC(=O)OC7)CC[C@]65O)C4)O[C@@H]3C)O[C@@H]2C)C[C@H](O)[C@@H]1O
inactive: [7]
active: [1] 47.3 nM | [2] 21.9 nM | [4] 0.011 µM | [5] 0.0075 µM | [9] 0.0053 µM | [6] 0.841 µM | [10] 0.329 µM

Oc1cc(Cl)ccc1Oc1ccc(Cl)cc1Cl
active: [2] 20500 nM | [4] 28.9 µM | [5] 39.4 µM and 23.7 µM
inactive: [6] | [7]

CC(C)=CCOc1c2occc2cc2ccc(=O)oc12
inactive: [1] | [3] | [5] | [6] | [7] | [8]

CN1C[C@H](CNC(=O)OCc2ccccc2)C[C@@H]2c3cccc4c3c(cn4C)C[C@H]21
inactive: [6] | [7] | [8]
active: [2] 15500 nM | [4] 21.9 µM

CC(O)(CS(=O)(=O)c1ccc(F)cc1)C(=O)Nc1ccc(C#N)c(C(F)(F)F)c1 (centres undefined)
inactive: [3]
active: [5] 5.9 µM | [9] 3.72 µM | [7] 3.72 µM | [8] 3.72 µM

CCC(=O)C(CC(C)N(C)C)(c1ccccc1)c1ccccc1 (centres undefined)
inactive: [1] | [3] | [6] | [7]
active: [4] 22.5 µM

N#CC(C#N)=Cc1ccc(O)c(O)c1
inactive: [3] | [5] | [9] | [6] | [7] | [8]

CN(C)[C@@H]1C(=O)C(C(N)=O)=C(O)[C@@]2(O)C(=O)C3=C(O)c4c(O)cccc4[C@@](C)(O)[C@H]3C[C@@H]12
not listed: [2] | [9] | [10]
inactive: all other assays above

COc1ccc2c(c1OC)CN1CCc3cc4c(cc3C1C2)OCO4 (centres undefined)
active: [2] 15500 nM | [4] 17.4 µM
not listed: [1] | [10]
inactive: all other assays above

CC(C)(C)CC(C)(C)c1ccc(O)cc1
inactive: [3] | [5] | [6] | [7] | [8]
active: [4] 25.2 µM and 15.5 µM

Clc1ccc(CCC(Cn2ccnc2)Sc2c(Cl)cccc2Cl)cc1 (centres undefined)
active: [1] 20900 nM | [4] 27.6 µM | [5] 37.2 µM
not listed: [2] | [10]
inactive: all other assays above

C[C@@H]1O[C@@H](O[C@H]2C[C@@H](O)[C@]3(CO)[C@H]4[C@H](O)C[C@]5(C)[C@@H](C6=CC(=O)OC6)CC[C@]5(O)[C@@H]4CC[C@]3(O)C2)[C@H](O)[C@H](O)[C@H]1O
active: [1] 46.9 nM and 211 nM | [2] 27.3 nM and 61.7 nM | [4] 19.3 nM and 49 nM | [5] 14.8 nM and 33.5 nM | [6] 0.0148 µM | [10] 369 nM and 585 nM
inactive: [7]

Cn1cc(C2=C(c3cn(C4CCN(Cc5ccccn5)CC4)c4ccccc34)C(=O)NC2=O)c2ccccc21
inactive: [2] | [3] | [5] | [6] | [7] | [8]

Cn1c(CCCC(=O)O)nc2cc(N(CCCl)CCCl)ccc21
active: [4] 24.6 µM and 24.3 µM | [10] 16.5 µM
not listed: [1] | [9]
inactive: all other assays above
